Measurements: PubChem BioAssay AID493011 (Sanford-Burnham Center for Chemical Genomics, 2011)
Screen size: about 330,000 compounds; about 1,400 (0.42%) were called active.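 The calls were made as follows: active = at least 40% inhibition at 20 µM here, with at most 30% in a related deaminase screen; inactive = the rest.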 The sample as a whole holds a higher share of actives than the screen did.

Biological target: DNA dC->dU-editing enzyme APOBEC-3A (Homo sapiens) (UniProt P31941)
Assay: blockers of A3A cytidine deamination on DNA – biochemical, FAM/TAMRA oligo cleavage fluorescence, selectivity assay for APOBEC3G inhibitor project, primary screen (AID 493011);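 also: plate controls were A3A with DMSO for no effect and wells lacking A3A enzyme for full effect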
Conditions: recombinant A3A, FAM/TAMRA ssDNA deamination fluorescence; at 20 µM; stronger effect = higher value

Chain of DNA dC->dU-editing enzyme APOBEC-3A (Homo sapiens) (P31941 whole entry, looked up): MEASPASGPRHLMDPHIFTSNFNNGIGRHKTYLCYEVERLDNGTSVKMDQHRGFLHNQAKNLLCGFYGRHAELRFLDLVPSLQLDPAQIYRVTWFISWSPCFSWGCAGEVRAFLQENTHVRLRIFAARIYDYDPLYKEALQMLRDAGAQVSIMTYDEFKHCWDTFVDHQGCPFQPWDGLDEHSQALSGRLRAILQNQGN

inhibition, inactive:
O=C(CN1C(=O)c2cccc3cccc(c23)C1=O)N1CCCCC1 -1.16%
O=C(Nc1ccccc1)c1cc2ccccc2[nH]1 2.51%
Cc1noc(C)c1S(=O)(=O)N(C)C[C@H]1Oc2ccc(NC(=O)C3CC3)cc2C(=O)N([C@H](C)CO)C[C@@H]1C -2.35%
COCCN1C(=O)c2oc3c(C)cc(C)cc3c(=O)c2C1c1cccc(O)c1 (stereo not drawn) -3.14%
O=C(Oc1ccc(-c2nc(-c3ccccn3)no2)cc1)c1ccccc1 2.42%
COc1ccccc1NC(=O)COC(=O)c1ccccc1SCC(=O)N1CCCC1 1.2%
Cc1cc(=O)[nH]c(SCc2cc(Cl)ccc2OC(F)F)n1 -4.15%
CC[C@]12c3[nH]c4cc(CCC(=O)N(C)C)ccc4c3CCN1C(=O)[C@@H](CC(=O)NCc1ccco1)C[C@@H]2C(=O)N1CCN(C(=O)c2ccco2)CC1 2.69%
COc1ccc(S(=O)(=O)NCCCCOc2ccc(Cl)cc2)cc1 -0.023%
COCCCNC(NC(=O)c1ccc(OC)cc1)C(Cl)(Cl)Cl (stereo not drawn) -2.86%
COc1cccc([C@H](O)Cn2cc(-c3ccc(CON=C(C)C)cc3)nn2)c1 2.45%
COCCN1C(=O)N[C@@H](CCc2ccccc2)[C@H](C(C)=O)[C@H]1C 0.644%
O=C(Nc1ccc(N2CCOCC2)c(Cl)c1)c1ccc(S(=O)(=O)N2CCOCC2)cc1 2.6%
CC(C)Cn1c(N2CCN(C(=O)/C=C/c3ccccc3)CC2)nc2ccccc21 -1.07%
COc1ccc(NC(=O)CSc2nc(C)cs2)cc1 3.79%
COc1ccc(Cl)cc1NC(=O)COC(=O)c1ccc(Br)o1 -2.56%
COc1ccc(C(=O)NNc2cc(C)nc(NNC(=O)c3ccc(OC)cc3)n2)cc1 1.15%
O=C1C2C3C=CC(C4CC34)C2C(=O)N1c1nccs1 (stereo not drawn) 0.014%
CCc1nnc(NC(=O)CCC(=O)N2CCN(c3cc(C)ccc3C)CC2)s1 -1.97%
CCOc1ccc(Nc2nc(Cc3nnc(SCC(=O)NC4CCCC4)n3C)cs2)cc1 -3.45%
CCN(C(=O)COc1ccc(C(=O)c2ccccc2)cc1)c1ccccc1 -0.203%
CCN1C(=O)N[C@@H](CCc2ccccc2)C(C(=O)OC)=C1C -3.29%
C=CC1=C(C(=O)O)N2C(=O)[C@@H](NC(=O)/C(=N\OCC(=O)O)c3csc(N)n3)[C@H]2SC1 13.4%
CCCCNC(=O)CSc1nc2ccc(NC(=O)CSc3nnc(COc4ccccc4C)n3C)cc2s1 -2.55%
Cc1sc(NC(=S)NC(=O)c2cccs2)nc1-c1ccc(CC(C)C)cc1 2.88%
Cc1sc2nc(CSCC(=O)NC3CCCCC3)[nH]c(=O)c2c1C -2.29%
O=C(NC(CC(=O)N1CCN(c2ccccc2)CC1)c1ccccc1)c1ccccc1Cl (stereo not drawn) -2.76%
Cc1ccc(NC(=O)CN(C)C(=O)COC(=O)C(C)(C)Oc2ccc(Cl)cc2)cc1 1.01%
CCCc1nnc(SCC(=O)Nc2ccc(C(=O)OCC)cc2)o1 -2.03%
COc1ccc(S(=O)(=O)N2CCCC(C(=O)Nc3ccc(NC(=O)c4ccccn4)cc3)C2)cc1 (stereo not drawn) 0.311%
CCO[C@H]1OC(C(=O)N2CCN(Cc3ccccc3)CC2)=C[C@@H](c2cn(C(C)=O)c3ccccc23)[C@@H]1CCCO -2.14%
NC(N)=N/N=C/c1ccc(OCc2ccc(Cl)cc2Cl)cc1 0.729%
CC(C)Cc1ccc(C(C)C(=N)N)cc1 (stereo not drawn) 2.27%
COc1ccc(C)cc1NC(=O)CNCc1cccs1 -2.55%
Cc1ccc(CSc2nsc(C)c2C#N)cc1 -2.03%
CCC(=O)N(CCc1ccccc1)Cc1cc2cc(C)ccc2[nH]c1=O -6.3%
O=C(CCC1CCCCC1)Nc1cc(C(F)(F)F)ccc1N1CCOCC1 1.06%
COc1ccccc1N1CCN(C(=O)CCS(=O)(=O)c2ccc3c(c2)NC(=O)C(C)S3)CC1 (stereo not drawn) 0.853%
Cc1cccc(N2C(=O)N3[C@H](c4ccc(F)cc4)[C@@H]4C(=O)N(C5CCCCC5)C(=O)[C@@H]4[C@]3(Cc3ccccc3)C2=O)c1 0.21%
CCN1C(=O)N[C@@H](c2ccccc2)[C@H](C(C)=O)[C@H]1C -2%
CCN1C(=NCCc2cccnc2)N[C@@H](c2ccccc2)C(C(=O)OC)=C1C 67.6%
CC1=C(C(N)=O)C(c2sccc2C)n2nnnc2N1 (stereo not drawn) 0.148%
Cc1cc(Cl)ccc1C(=O)C1CCCN(C(=O)c2nonc2C)C1 (stereo not drawn) -5.04%
Cc1cc(=O)cc(C)n1-c1ccc(Cl)c(Cl)c1 1.75%
Cc1ccccc1-n1c(C)cc(/C=N/NC(=O)c2ccc(CN3CCOCC3)cc2)c1C 0.38%
CCOc1ccc(S(=O)(=O)Nc2ccncc2)c(C)c1C -0.833%
CCCCCCn1c(SCC(=O)c2ccccc2)nc2c1c(=O)[nH]c(=O)n2C -3.65%
COc1ccc2[nH]c(C)c(CCN(Cc3cccs3)C(=S)Nc3ccccc3OC)c2c1 -5.52%
O=C(CN1C(=O)NC2(CCOc3ccccc32)C1=O)Nc1cccc([N+](=O)[O-])c1 (stereo not drawn) 6.58%
CCCc1ccc(OCc2ccc(C(=O)N/N=C/c3cccc([N+](=O)[O-])c3)o2)c(OC)c1 2.99%
CCCC(=O)Nc1cccc(NC(=S)NC(=O)C(C)Oc2ccc(Cl)cc2Cl)c1 (stereo not drawn) 1.55%
CC(C)(C)NC(=O)c1ccc(Cn2cc(C(F)(F)F)ccc2=O)cc1 -2.36%
COCCCn1c(SCC(=O)NC2CCCC2)nnc1-c1ccccc1 0.169%
Cc1ccccc1C1=N/C(=C/c2cccnc2)C(=O)O1 -1.12%
O=C(C[n+]1cc(Br)cc2ccccc21)c1ccc(F)cc1 -1.32%
COc1cccc(N2CCN(c3ccc4nnc(CCC(=O)N5CCN(C)CC5)n4n3)CC2)c1 -4.98%
CC(C)COP(=O)(c1ccc(N(C)C)cc1)C(Nc1ccccc1)c1cccnc1 (stereo not drawn) -0.443%
CC(=O)N/C(=N/c1nc(C)cc(C)n1)Nc1ccc(F)cc1F -1.6%
CCN(CC)c1ccc(S(=O)(=O)N2CCCCC2)cc1NC(=O)C1=COCCO1 -3.33%
Fc1cc(Br)ccc1NC(=S)Nc1cccnc1 -0.709%
Cn1nnnc1NCc1ccc(Cl)c(Cl)c1 1.46%
CC(=O)c1ccc(NC(=S)N(Cc2ccccc2)C(C)C2CC2)cc1 (stereo not drawn) 0.493%
O=C(Cn1cnc2ccccc2c1=O)Nc1cccc(S(=O)(=O)N2CCCCC2)c1 2.51%
Cc1cccc(N2CCN(C(=O)COCc3cc(-c4ccc5c(c4)OCO5)on3)CC2)c1C -0.313%
c1ccc(C(c2ccccc2)N2CCN(Cc3nnnn3C3CCCCC3)CC2)cc1 -5.77%
O=C(CN(CC1CCCO1)C(=O)CNS(=O)(=O)c1ccccc1)NCc1ccccc1 (stereo not drawn) -2.59%
O=C(COc1ccccc1)Nc1ccc(N2CCN(C(=O)c3cccs3)CC2)cc1 3.22%
COc1ccc(C)cc1NC(=O)CN1c2cccc3cccc(c23)S1(=O)=O -2.73%
CCN1C(=S)N[C@@H](CCc2ccccc2)[C@H](C(=O)OC)[C@H]1C -3.49%
COc1cc(C(=O)OCC(=O)NC(C)CCc2ccccc2)cc(OC)c1OC (stereo not drawn) -4.8%
CC(C)CCN1CCC(C)(NC(=O)c2ccccc2)C1=O (stereo not drawn) 0.313%
CC(=O)c1cccc(NC(=O)c2cc(C)nn2-c2ccccc2)c1 -0.424%
Cc1ccc(/C=C/C(=O)OCC(=O)NCc2ccc(Cl)cc2)o1 1.93%
COc1ccc(-c2cc(C(=O)N/N=C/c3cccnc3)c3ccccc3n2)c(OC)c1 1.62%
Cc1ccc(N(Cc2ccccc2O)C(=O)c2ccccc2F)cc1 3.92%

inhibition, active:
N#Cc1ccccc1CN1C(=O)S/C(=C/c2cccn2-c2cccc(C(=O)O)c2)C1=O 74.4%
O=C1c2oc3ccccc3c(=O)c2C(c2cccc(O)c2)N1c1ccccn1 (stereo not drawn) 51.3%
CC1(C)Oc2ccc3ccc(=O)oc3c2/C(=C/NCCO)C1=O 55.6%
C[N+]1(CCNC(=O)/C=N/O)CCCCC1 54.1%
CSc1nnc(-c2ccncc2)n1CCCN1CCCC1=O 63%
C[N+]1(CC(O)COc2ccccc2)CCN(C(=O)c2ccc([N+](=O)[O-])cc2)CC1 (stereo not drawn) 67.8%
Cc1nnc(N/N=C/c2ccccn2)[nH]c1=O 42.1%
COc1ccc(Br)cc1CN(C)C(=O)C1CC(=O)N(C2CCCC2)C1 (stereo not drawn) 43.5%
Cc1ccc(C2=C/C(=C\c3cccnc3)C(=O)O2)cc1 42.5%
CCN1C(=NCc2ccc(OC)cc2)N[C@@H](CCc2ccccc2)[C@H](C(=O)NCc2ccc(OC)cc2)[C@H]1C 49.6%
CCN1C(=NCCc2cccnc2)N[C@@H](c2ccccc2)[C@H](C(=O)OC)[C@H]1C 68.2%
Cc1cc(/C=N/NC(=O)CC2(C)OCCO2)c(C)n1-c1ccc(Cl)c(Cl)c1 56.8%
COc1cccc(NC(C)=[N+](C)CCNS(=O)(=O)c2ccc(Cl)cc2)c1 52.2%
COc1ccc2[nH]c(=O)c(-c3noc(-c4ccc(F)cc4)n3)cc2c1 70.7%
O=C(COC(=O)c1cnc(Cl)c(Cl)c1)NCc1ccco1 50.6%
CCN1C(=NCC(C)C)N[C@@H](CCc2ccccc2)[C@H](C(=O)NCC(C)C)[C@H]1C 53.8%
Cc1ccc(C(=O)N/N=C\c2cc(Br)c(Br)o2)cn1 44.2%
COCCCn1c(Cc2csc(Nc3cccc(Cl)c3)n2)nnc1SCC(=O)OC1CCCCC1 50.4%
